Rows were chosen to be rich in hits. Some 2.4% of all compounds tested hit in one or more screens of this group.
CHO-K1 Ca antag: counter-screen for M1 antagonists: effect in parental CHO-K1 cells; ATP-induced calcium, Fluo-8 fluorescence; inhibition, % at 3 µM; 0.6% of 360,000 active; AID 602250;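 active means inhibition above a per-plate cutoff, the plate's mean sample inhibition plus 3 SD, cut at about 24% in these data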;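 further: 0% = DMSO plus EC80 ATP and 100% = DMSO alone without ATP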
M1 ag: human M1 muscarinic receptor agonism. AID 588814. CHO-K1 hM1, Fluo-8 calcium fluorescence, agonist mode; 0% DMSO, 100% acetylcholine EC100. P11229. 0.33% of 360,000 active. activation, % at 3 µM;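 active means activation above the run's mean compound activation plus 3 SD, cut at about 16% in these data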;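 further: peak over basal fluorescence ratio within a 140 s kinetic read after compound addition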
Target sequence (P11229 whole entry, looked up): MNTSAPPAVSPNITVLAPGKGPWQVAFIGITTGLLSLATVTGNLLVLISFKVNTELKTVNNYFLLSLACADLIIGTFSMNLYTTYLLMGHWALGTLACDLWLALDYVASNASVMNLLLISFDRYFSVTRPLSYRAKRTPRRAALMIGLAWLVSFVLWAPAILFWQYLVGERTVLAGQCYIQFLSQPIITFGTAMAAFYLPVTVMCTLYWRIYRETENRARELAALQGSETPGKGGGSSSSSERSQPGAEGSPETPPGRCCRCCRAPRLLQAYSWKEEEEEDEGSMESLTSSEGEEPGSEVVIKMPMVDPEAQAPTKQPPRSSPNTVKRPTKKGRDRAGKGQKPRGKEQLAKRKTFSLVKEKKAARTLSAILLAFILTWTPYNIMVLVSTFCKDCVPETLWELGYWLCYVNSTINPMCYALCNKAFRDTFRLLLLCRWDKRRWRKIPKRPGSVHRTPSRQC
CHO-K1 Ca ag: counter-screen for M1 agonists: effect in parental CHO-K1 cells; Fluo-8 calcium fluorescence; scaled to maximal ATP response, vehicle zero; activation, % at 3 µM; 0.48% of 360,000 active; AID 602248; in the data active means activation above about 15%;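 further: untransfected CHO-K1 host cells lacking M1 receptor as counterscreen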
M1 PAM: human CHRM1 positive allosteric modulation; P11229; CHO-K1 hM1, Fluo-8 calcium fluorescence, ACh EC20; 0% = ACh EC20, 100% = maximal ACh; activation, % at 3 µM; 0.088% of 360,000 active; AID 588819; in the data active means activation above about 19%, passing the limit was not always enough
CHRM1 antagonist: human CHRM1 antagonism. P11229. CHO-K1 hM1, Fluo-8 calcium fluorescence, ACh EC80 antagonist. inhibition, % at 3 µM. 1.3% of 360,000 active. AID 588852;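 active means percent inhibition above its own plate's cutoff, namely the mean of that plate's compound wells plus 3 SD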;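 further: peak over basal fluorescence ratio during 140 s after agonist addition; 0% = ACh EC80 plus DMSO and 100% = DMSO alone without agonist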
CHO-K1 Ca PAM: nonselective activator or artifact in parental CHO-K1 calcium assay | 0.02% of 360,000 active | activation, % at 3 µM | ATP EC20, Fluo-8 calcium fluorescence; 0% at ATP EC20, 100% at ATP max;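 active means activation above the run cutoff, the mean activation of all test compounds plus 3 SD, cut at about 40% in these data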;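 further: peak over basal fluorescence ratio in a 140 s read after ATP addition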
Active calls of the source: *.

SMILES	CHO-K1 Ca antag	M1 ag	CHO-K1 Ca ag	M1 PAM	CHRM1 antagonist	CHO-K1 Ca PAM
CC(C)(C)NC(=O)C(c1ccc(F)cc1)N(CCc1ccccc1)C(=O)c1ccn[nH]1 (stereo unspecified)	9	-7	15*	-8	12	2
O=C(NCCC(=O)N1CCN(c2ccccn2)CC1)c1ccc(Br)cc1	-10	-5	1	4	-5	1
C=CCn1c(O)c(C(CC)=NCc2cccnc2)c(=O)[nH]c1=O	25*	-1	0	11	-1	-5
CN(C)c1ccc(C(=O)C=Cc2ccc([N+](=O)[O-])cc2)cc1	-5	-1	0	2	-6	2
O=C(NC1CCCc2ccccc21)c1c(F)cccc1Cl (stereo unspecified)	-12	-11	1	-5	0	-1
O=[N+]([O-])c1cccc(OCCCN2CCC(Cc3ccccc3)CC2)c1	-8	-8	1	-30	77*	8
CC(C)Oc1cccc(-c2cc(C(=O)N3CCN(c4ncccn4)CC3)c3ccccc3n2)c1	19	6	5	-6	27*	0
COc1ccc(NC(=O)CCN2CCN(S(=O)(=O)c3ccc(C(C)C)cc3)CC2)cc1	-38	3	18*	5	-6	21
CC(=O)c1ccc(S(=O)(=O)N2CCC(c3nnc(SCCN4CCCC4)n3C)CC2)cc1	-6	-12	0	-6	-2	14
CC1(c2ccccc2)NC(=O)N(CC(=O)N2CCN(S(=O)(=O)c3c(F)cccc3F)CC2)C1=O (stereo unspecified)	1	-2	0	-10	15	-24
CCc1nc2c(OCC(=O)C(C)(C)C)cccn2c1N(C)C(=O)c1cccs1	-6	-4	0	20	-23	10
COC(=O)CCC(=O)OC1(C)C(=O)C=C2C=C(C3CC3)N(c3ccccc3)C=C2C1=O (stereo unspecified)	22	-5	-1	-18	28*	-21
O=C(C1CCN(c2nnc(-n3cccc3)s2)CC1)N1CCCCC1	-15	-5	1	-12	21	13
O=C1CCN2C=Nc3cccc4ccc1c2c34	-2	25*	18*	-3	-13	-8
COc1ccc(CCn2nnnc2CN2CCN(C(=O)c3ccco3)CC2)cc1OC	24*	-10	14	9	-5	-15
c1cnc2ncc3sccc3c2c1	-4	-7	19*	8	-3	22
O=C(CCCn1c(SCC(=O)NC2CCCCC2)nc2ccccc2c1=O)NCC1CCCO1 (stereo unspecified)	6	-2	0	5	-9	5
COc1ccc(CN2C(=O)CS/C2=N/N=C/c2cccs2)cc1	25*	2	10	-12	36	-12
COc1ccccc1NS(=O)(=O)c1cccc(-n2c(O)c(C=Nc3ccccc3C(=O)O)c3ccccc3c2=O)c1	-15	-5	-1	-2	70*	17
CCN=C1SC(CC(=O)NCC)C(=O)N1CC (stereo unspecified)	15	0	0	0	-26	-5
CN(C)c1ccc(/C=C/C(=O)c2c(O)c3ccccc3oc2=O)cc1	3	30*	32*	-12	12	9
NCCc1ccn[nH]1	-5	0	0	5	-33	0
COc1cccc(-c2nc3ccccc3s2)c1O	1	-9	15*	12	2	18
OC(c1cc(C(F)(F)F)nc2c(C(F)(F)F)cccc12)C1CCCCN1 (stereo unspecified)	20	-2	2	5	-20	-3
O=C1CC(c2cccs2)CC(O)=C1C=NCCN1CCNCC1 (stereo unspecified)	-14	17*	0	-8	32*	5
CN(c1ccccc1)S(=O)(=O)c1cccc(NC(=O)COc2cccc([N+](=O)[O-])c2)c1	-11	-3	7	-10	13	-5
Cc1cc(C)cc(OCC(=O)Nc2ccc(N3CCCC3)cc2)c1	-10	-12	0	-36	56*	0
CC(C)Oc1ccc(S(=O)(=O)N2CCOCC2)cc1NC(=O)CCCSc1ccccc1	-4	-4	0	-2	0	-14

High-throughput results: PubChem, The Scripps Research Institute Molecular Screening Center
